The source of these data is PubChem BioAssay (NCI).

Some test systems named below: DU-145 prostate; K-562 leukemia; MALME-3M melanoma; MDA-MB-231 breast; RXF 393 renal; SF-268 CNS; SF-295 CNS; SF-539 CNS; UACC-257 melanoma; M14 melanoma.
Holding throughout (assay): NCI-60 one-dose screen, 48 h (100 = growth as untreated, 0 = no growth, -100 = all killed)
Common to all, as to conditions: 10 µM unless noted

Structures are written as SMILES. “And” between values parts separate entries of the source, which are not always exact repeats. Identical values can stand only once. About 83,000 compounds went through this panel and 20% of them were active in at least one assay; those are over-represented in the sample as a whole.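 The endpoint reported here, percent growth, reads 100 for growth as untreated, 0 for no net growth and -100 for all cells dead.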 A number with no mark means an inactive call. The source made the active and inactive calls. Rule for the calls: active = growth percent below 10; inactive = the rest.

In the case of `CCOC(=O)c1cnn(-c2ccc(S(N)(=O)=O)cc2)c1N`, the growth is 132% in the experiment on DU-145 prostate; 87.7% in the experiment on K-562 leukemia; 104% in the experiment on MALME-3M melanoma; 111% with MDA-MB-231 breast; 95.9% in the experiment with RXF 393 renal; 161% with SF-268 CNS. For the same molecule, the growth was 110% in the experiment on SF-295 CNS, 101% in the experiment with SF-539 CNS, 96.1% in the experiment on UACC-257 melanoma and 98.9% in the experiment on M14 melanoma.

`N#CC(Cc1cccc2ccccc12)c1cc2ccccc2[nH]1` (stereo not given): the growth with DU-145 prostate is 103%; in the experiment with K-562 leukemia, 86.6%; in the experiment on MALME-3M melanoma it was 81.9%; with MDA-MB-231 breast, 81.4%; in the experiment on RXF 393 renal it was 87.8%; with SF-268 CNS, 89.3%. The growth was 95.9% in the experiment with SF-295 CNS, 102% in the experiment with SF-539 CNS, 93.9% with UACC-257 melanoma and 82.6% in the experiment on M14 melanoma.

Take `CCNC(=S)n1nc(SC)c(C(=O)OCC)c1N`: the growth is 102% in the experiment on DU-145 prostate; 85.5% with K-562 leukemia; 106% in the experiment on MALME-3M melanoma; 92.5% in the experiment with MDA-MB-231 breast; 107% in the experiment with RXF 393 renal; 92% in the experiment with SF-268 CNS. For the same molecule, the growth in the experiment on SF-295 CNS is 98.1%; in the experiment on SF-539 CNS, 93.1%; in the experiment on UACC-257 melanoma, 120%; with M14 melanoma, 107%.

Regarding `O=C(CCN1CCOCC1)Nc1cccc(-n2cc(-c3ccncc3)c(-c3ccc(Cl)c(O)c3)n2)c1`, the growth in the experiment with DU-145 prostate was 13%; in the experiment on K-562 leukemia it was 20.2%; in the experiment with MALME-3M melanoma it was 66.3%; with MDA-MB-231 breast it was 55.4%; with RXF 393 renal it was 22.2%; in the experiment with SF-268 CNS, 37%. The growth is 6.52% (active) in the experiment on SF-295 CNS, -19.7% (active) with SF-539 CNS, 66.2% in the experiment on UACC-257 melanoma and 5.06% (active) in the experiment on M14 melanoma.

Take `COc1ccc(C(CC(=O)c2ccc3c(c2)OCO3)C(=O)O)cc1OC` (stereo not given): the growth is 121% and 106% with DU-145 prostate; 119% and 90.1% in the experiment on K-562 leukemia; 114% and 90.3% with MALME-3M melanoma; 128% and 113% in the experiment with MDA-MB-231 breast; 115% and 106% in the experiment with RXF 393 renal; 111% and 97.7% in the experiment on SF-268 CNS. Further, the growth is 86.9% and 81.9% in the experiment on SF-295 CNS; 126% and 104% in the experiment with SF-539 CNS; 91.5% and 106% with UACC-257 melanoma; 115% and 103% with M14 melanoma.

Take `Cc1n(Cc2ccc3ccccc3c2)c(Cl)c(Cl)[n+]1Cc1ccc2ccccc2c1`: the growth in the experiment with DU-145 prostate was 48.3%; in the experiment with K-562 leukemia, 9.4% (active); with MALME-3M melanoma, -0.456% (active); in the experiment with MDA-MB-231 breast it was 10.6%; with RXF 393 renal, 43.3%; in the experiment on SF-268 CNS it was 34.9%. Besides, the growth in the experiment with SF-295 CNS was 67.8%; with SF-539 CNS, 54.4%; with UACC-257 melanoma, -13.6% (active); with M14 melanoma it was 10.9%.

`O=C1CCc2c(sc3[nH]c(=S)n(Cc4ccc(Cl)cc4)c(=O)c23)C1`: the growth in the experiment on DU-145 prostate is 23.7%; in the experiment on K-562 leukemia, 11%; in the experiment with MALME-3M melanoma, 1.17% (active); with MDA-MB-231 breast it was -24.7% (active); in the experiment on RXF 393 renal, 5.18% (active); in the experiment on SF-268 CNS, 18.7%. In addition, the growth with SF-295 CNS is -6.67% (active); in the experiment with SF-539 CNS, -57.4% (active); with UACC-257 melanoma, -14.9% (active); in the experiment on M14 melanoma, 12.4%.

For the molecule `CC1(Cc2ccccc2)CC2=C(C(=O)O1)C(c1ccccc1)NC(=O)N2` (stereo not given), the growth with DU-145 prostate was 111%; in the experiment on K-562 leukemia, 78.4%; with MALME-3M melanoma, 104%; in the experiment with MDA-MB-231 breast it was 103%; with RXF 393 renal, 108%; with SF-268 CNS, 110%. In addition, the growth in the experiment on SF-295 CNS was 104%; in the experiment on SF-539 CNS it was 94.5%; in the experiment on UACC-257 melanoma it was 101%; in the experiment with M14 melanoma, 98%.

On to `NC1=CC(=O)c2cccnc2C1=O`, for which the growth with DU-145 prostate is -1.98% (active); with K-562 leukemia, -48.4% (active); in the experiment on MALME-3M melanoma, -81.4% (active); with MDA-MB-231 breast, -13.5% (active); in the experiment with RXF 393 renal, 15.8%; in the experiment with SF-268 CNS, -0.409% (active). Besides, the growth with SF-295 CNS is 22.4%; in the experiment on SF-539 CNS, -89.2% (active); with UACC-257 melanoma, -48.4% (active); with M14 melanoma it was -88.6% (active).

With `COc1cc(-c2nc3occn3c2-c2ccnc(NCCCNS(=O)(=O)c3ccc(O)cc3)n2)ccc1F`, the growth in the experiment with DU-145 prostate is 110%; with K-562 leukemia, 80.6%; in the experiment on MALME-3M melanoma, -7.42% (active); with MDA-MB-231 breast, 67.1%; with RXF 393 renal it was 105%; in the experiment with SF-268 CNS, 110%. For the same molecule, the growth is 91.6% with SF-295 CNS, 110% with SF-539 CNS, 54.4% with UACC-257 melanoma and 26.2% with M14 melanoma.

Consider `O=C(O)C1C2CCC1C(O)C2` (stereo not given), for which the growth was 100% and 108% with DU-145 prostate; 107% and 92.7% in the experiment on K-562 leukemia; 109% and 86.3% with MALME-3M melanoma; 103% and 113% in the experiment with MDA-MB-231 breast; 111% and 116% in the experiment with RXF 393 renal; 97.7% and 101% with SF-268 CNS. Besides, the growth is 108% and 121% in the experiment with SF-295 CNS; 94.9% and 101% in the experiment with SF-539 CNS; 100% and 103% in the experiment on UACC-257 melanoma; 98.8% and 95.4% in the experiment on M14 melanoma.

As for `CC1=C2[C@@H](CC1)[C@]1(C)O[C@@](C3CC3)(C[C@H]1OC(=O)CO)[C@H]2OC(=O)/C=C/c1ccccc1`, the growth in the experiment with DU-145 prostate is 105%; in the experiment with K-562 leukemia it was 79.4%; in the experiment on MALME-3M melanoma it was 90.9%; in the experiment with MDA-MB-231 breast it was 81.2%; in the experiment on RXF 393 renal it was 38.4%; in the experiment with SF-268 CNS, 41%. Also, the growth was 100% in the experiment with SF-295 CNS, 109% in the experiment with SF-539 CNS, 92.1% in the experiment with UACC-257 melanoma and 96.4% with M14 melanoma.
